# Compound activity deposited in PubChem by The Scripps Research Institute Molecular Screening Center.
# Hits are enriched below; roughly 1.7% of the tested compounds scored in any of these assays.
# GSTO1 counter – inhibitors of recombinant GSTO1, primary screen, counter-screen for RBBP9 inhibitor project, biochemical, fluorescence polarization. Glutathione S-transferase omega-1 (Homo sapiens), P78417. activity-based probe fluorescence polarization. inhibition, % at 5.96 µM. 300,000 compounds, 1.1% hits. AID 1974, 2009;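 active = inhibition above the campaign mean inhibition plus 3 SD, cut at about 35% in these data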;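 note: 0% = GSTO1-1 with DMSO and 100% = wells lacking GSTO1-1 enzyme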
# LYPLA1 counter – LYPLA1 inhibitors, primary screen, counter-screen for PME1 inhibitor project, biochemical, fluorescence polarization, FP-Rh probe ABPP; 320,000 compounds, 0.16% hits; Acyl-protein thioesterase 1 (Homo sapiens), O75608; inhibition, % at 5.9 µM; AID 2174, 2009; recombinant LYPLA1;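 active = inhibition above the mean of all tested compounds plus 3 SD, set per campaign, cut at about 14% in these data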;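 note: inhibitors block serine hydrolase probe labeling of LYPLA1 so polarization falls; 0% = enzyme with DMSO and 100% = wells lacking LYPLA1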
# LYPLA2 inh – LYPLA2 inhibitors, primary screen, counter-screen for PME1 inhibitor project, biochemical, fluorescence polarization, FP-Rh probe ABPP; Acyl-protein thioesterase 2 (Homo sapiens), O95372; recombinant LYPLA2; inhibition, % at 5.9 µM; 320,000 compounds, 0.38% hits; AID 2177, 2009;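 active = inhibition above the screen-wide mean plus 3 SD, limit set per campaign, cut at about 26% in these data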;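 note: 0% = LYPLA2 with DMSO and 100% = wells lacking LYPLA2 enzyme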
# ZTA DNA inh – counter-screen for EBNA-1 inhibitors: inhibitors of Epstein-Barr virus ZTA; P03206; ZTA-DNA binding, fluorescence polarization; inhibition, % at 11 µM; 320,000 compounds, 0.15% hits; AID 2234; in the data active = inhibition above about 33%
# PAD4 inh – human PAD4 inhibitors, primary screen, biochemical, fluorescence polarization, 1536-well format | Protein-arginine deiminase type-4 (Homo sapiens), Q9UM07 | recombinant PAD4, RCA probe fluorescence polarization | 330,000 compounds, 0.41% hits | inhibition, % at 6.36 µM;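 active = percent inhibition above a cutoff equal to the mean of all tested compounds plus 3 SD, cut at about 15% in these data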;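 note: 0% = PAD4 with RCA probe and DMSO and 100% = probe without PAD4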
# Target sequence (Q9UM07 whole entry, looked up): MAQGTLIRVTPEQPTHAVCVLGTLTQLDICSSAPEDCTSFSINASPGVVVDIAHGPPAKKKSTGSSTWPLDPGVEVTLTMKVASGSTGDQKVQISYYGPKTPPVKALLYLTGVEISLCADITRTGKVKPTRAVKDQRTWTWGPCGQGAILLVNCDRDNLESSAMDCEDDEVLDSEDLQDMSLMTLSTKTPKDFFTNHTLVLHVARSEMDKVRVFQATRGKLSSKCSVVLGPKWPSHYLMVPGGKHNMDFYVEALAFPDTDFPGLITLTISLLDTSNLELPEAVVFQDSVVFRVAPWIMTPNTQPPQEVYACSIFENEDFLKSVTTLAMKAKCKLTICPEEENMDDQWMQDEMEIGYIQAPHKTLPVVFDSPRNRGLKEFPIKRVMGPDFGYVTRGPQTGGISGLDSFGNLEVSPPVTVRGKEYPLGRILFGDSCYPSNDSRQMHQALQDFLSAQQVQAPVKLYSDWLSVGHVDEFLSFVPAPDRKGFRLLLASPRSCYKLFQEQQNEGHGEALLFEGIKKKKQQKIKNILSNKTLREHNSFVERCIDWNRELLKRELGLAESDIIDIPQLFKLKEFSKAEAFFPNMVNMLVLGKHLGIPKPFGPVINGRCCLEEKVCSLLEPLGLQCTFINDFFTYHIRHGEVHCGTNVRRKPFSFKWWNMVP
# EBNA-1 inh – EBNA-1 DNA-binding inhibitors, primary screen, biochemical, fluorescence polarization; 300,000 compounds, 0.34% hits; inhibition, % at 14.8 µM; in the data active = inhibition above about 28%
# EBNA-1 inh conf – EBNA-1 DNA-binding inhibitors, retest, confirmation, biochemical, fluorescence polarization, triplicate; AID 2292, 2010; 830 compounds, 35% hits; inhibition, % at 14.8 µM; Recombinant EBNA-1 DBD, Cy5-DNA fluorescence polarization; shares compounds with EBNA-1 inh;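 active = mean inhibition across replicates above a set limit taken from the earlier primary screen, cut at about 28% in these data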;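 note: plate controls were EBNA-1 protein with DMSO for no effect and wells lacking EBNA-1 for full effect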
# ZTA DNA inh trip – EBV Zta DNA binding inhibitors, counter-screen for EBNA-1 inhibitor project, biochemical, fluorescence polarization, triplicate. shares compounds with EBNA-1 inh. Zta-ZRE DNA binding, Cy5 fluorescence polarization. inhibition, % at 11.1 µM. 830 tested, under 10 active. AID 2328, 2010;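 active = mean inhibition over triplicates above a set limit taken from the primary EBNA-1 screen, cut at about 37% in these data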;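 note: purified full length Zta protein with Cy5 labeled ZRE DNA probe; 0% = Zta with DMSO and 100% = wells lacking Zta protein; inhibitors lower polarization by freeing the labeled DNA probe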
# Numbers without * were called inactive; nt = no result given.
SMILES,GSTO1 counter,LYPLA1 counter,LYPLA2 inh,ZTA DNA inh,PAD4 inh,EBNA-1 inh,EBNA-1 inh conf,ZTA DNA inh trip
COc1cc(NC(=O)COC(=O)/C=C/c2ccccc2Cl)cc(OC)c1,0,-31,-42,9,1,69*,30*,13
NC(=O)CC(NC(=O)Cc1ccc(Br)cc1)c1ccc(NCc2ccc(F)cc2)c([N+](=O)[O-])c1 (stereo not drawn),1,-2,-8,-19,-6,19,nt,nt
Cc1ccc(OCC(=O)Nc2ccc(S(=O)(=O)Nc3ccccn3)cc2)cc1C,-5,-3,-6,-1,-6,43*,-1,11
O=C(OCC(=O)N1CCN(C(=O)c2ccco2)CC1)C1=COCCO1,6,3,0,-12,-2,-5,nt,nt
COc1ccccc1NC(=O)Nc1ccc(C(N)=O)cc1,5,2,2,0,3,46*,-9,12
Cn1c2ccccc2c2cnn(CC(=O)Nc3ccccc3Br)c(=O)c21,-16,-3,-5,7,-5,32*,11,-2
CCn1c(=O)c(C(=O)NNS(=O)(=O)c2ccc(Br)cc2)c(O)c2ccccc21,-13,-1,-9,15,-1,11,nt,nt
Brc1cc2c(cc1-c1nc3ccccc3s1)OCO2,-7,-5,19,10,2,12,nt,nt
CCCC(=O)NC(=S)Nc1ccc(C(C)=O)cc1,3,-3,-1,-7,-3,-8,nt,nt
Cc1ccc(N2C(=O)CCSC23C(=O)Nc2ccccc23)cc1 (stereo not drawn),-13,0,0,-9,2,-1,nt,nt
Cc1ccc(S(=O)(=O)N2CCC(C(=O)OCC(=O)N3CCc4ccccc43)CC2)cc1,-1,-3,1,-7,-2,33*,7,2
CC(OC(=O)CCCN=C1NS(=O)(=O)c2ccccc21)C(=O)Nc1ccccc1F (stereo not drawn),-9,2,8,-13,-2,0,nt,nt
Cc1ccc(NC(=O)CSc2nnc(NC(=O)c3ccc(S(=O)(=O)N4CCOCC4)cc3)s2)cc1,-3,2,-1,10,-3,56*,84*,11
COC(=O)CCC(=O)N1CCCC(N2CCN(c3cccc(C(F)(F)F)c3)CC2)C1 (stereo not drawn),5,-2,13,3,-2,-4,nt,nt
CCn1c(Cc2ccccc2)nnc1SCC(=O)Nc1ccc2c(c1)OCCO2,-1,2,2,-1,-1,29*,-1,4
COc1ccc(Nc2ccnc(Nc3ccc(OC)cc3)n2)cc1,-1,0,-5,2,2,-8,nt,nt
O=C(COc1ccccc1)NCc1ccc(-n2cccc2)cc1,8,-1,6,-6,-2,92*,42*,16
Cc1ccc(S(=O)(=O)Oc2ccc(C(c3c(C)[nH][nH]c3=O)c3c(C)[nH][nH]c3=O)cc2)cc1,5,1,8,1,-12,3,nt,nt
O=C(CSc1ccc(Br)cc1)NCC(c1ccco1)N1CCCCC1 (stereo not drawn),2,-1,-4,3,-3,2,nt,nt
O=C(N/N=C/c1ccc(COc2ccc(Br)cc2)o1)c1ccco1,1,-4,0,-14,1,59*,6,2
CCn1nc(C)c(NC(=O)Nc2cccc(Cl)c2Cl)c1C,4,0,-3,-3,0,-6,nt,nt
CCN(CC(=O)Nc1ccc(NC(C)=O)cc1)C(=O)c1cccnc1Sc1ccc(C)c(C)c1,2,-4,-3,3,1,-1,nt,nt
